# Experimental data taken from ChEMBL document CHEMBL3988442, “University of Dundee, Small-Polar-MMV Screening Library” (2021).
# About 420 (0.61%) of roughly 69,000 compounds showed an effect of 50% or more. The sample as a whole holds a higher share of strong results than the screen did.
# Biological target: T1, Histidine--tRNA ligase (Leishmania infantum) (UniProt A4I591)
# T1 sequence (whole entry): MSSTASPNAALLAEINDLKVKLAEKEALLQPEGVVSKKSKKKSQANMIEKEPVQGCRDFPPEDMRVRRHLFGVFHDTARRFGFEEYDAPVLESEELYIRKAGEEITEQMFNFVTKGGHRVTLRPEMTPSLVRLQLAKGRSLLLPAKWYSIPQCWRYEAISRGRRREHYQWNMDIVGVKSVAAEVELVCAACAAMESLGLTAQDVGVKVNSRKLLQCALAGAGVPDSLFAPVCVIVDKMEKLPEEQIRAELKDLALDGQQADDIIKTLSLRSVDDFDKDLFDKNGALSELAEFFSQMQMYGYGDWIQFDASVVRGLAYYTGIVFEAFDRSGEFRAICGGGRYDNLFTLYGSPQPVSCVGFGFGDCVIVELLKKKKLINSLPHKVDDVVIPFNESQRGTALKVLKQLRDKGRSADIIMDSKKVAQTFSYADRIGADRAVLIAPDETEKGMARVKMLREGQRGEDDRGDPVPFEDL
# Experiment: Leishmania infantum Histidine tRNA synthetase (LdHisRS)
# Type: functional
# Parameters: scale not given: in the data most compounds retested in dose-response had high values
# Settings: 30 µM
row,Structure (SMILES),Percent Effect [%]
1,CCn1nc2c(cc1=O)CN(c1nc3ccccc3s1)CC2,72.7
2,CCCS(=O)(=O)N1C[C@H](N(C)Cc2ccco2)[C@@H]2OCCC[C@@H]21,9
3,COc1ccc(CN2CCO[C@H]3CN(C(=O)C4CC4)CC[C@H]3C2=O)cc1,11.1
4,Cc1cccc(S(=O)(=O)N2C[C@H]3C[C@H](C(=O)NCC(C)C)[C@@H](C2)O3)c1,12
5,c1ccc(Oc2ccc(OC34CCCN(CC3)C4)cc2)cc1 (stereo unspecified),61.2
6,CC(=O)Nc1ccc(CN(C)Cc2snnc2C)cc1,16.3
7,COc1ccc(CN2C[C@@H]3COC[C@@H](N4CCN(C)CC4)[C@@H]3C2)cc1,17
8,O=C(C1CCOCC1)N1C[C@H]2C[C@H](OCc3ccccc3)C[C@H]2C1,12.9
9,Cn1cc(NC(=O)N2CCC(Cc3ccccc3)CC2)ccc1=O,101
10,O=C(NC1CCC1)[C@@H]1CCO[C@@H]2CCN(CCc3ccccc3)C[C@H]21,15.4
11,CC(=O)N1[C@H](Cn2cncn2)C[C@@H]2CN(CC3CC3)CC[C@@H]21,11.1
12,CN(C)CCNC(=O)C1Cc2nc(-c3ccccc3)sc2N1CC1CC1 (stereo unspecified),20.8
13,Cc1nc2ccc(C(=O)N3CCn4c(C)nnc4C3)cc2nc1C,21
14,Cc1cc(NC(=O)CN2CCc3nn(C)c(=O)cc3C2)no1,100
15,Clc1cc(NCc2nccs2)nc2[nH]ccc12,22.9
16,CNC(=O)[C@@H]1CC[C@@H]2[C@@H](CCN2C(=O)N(C)C)O1,0
17,CN(Cc1cccnc1)c1nccc(N2CCN[C@H]3CS(=O)(=O)C[C@H]32)n1,12.9
18,CC(C)Oc1ccccc1C1CC(=O)Nc2c1cnn2C (stereo unspecified),-14.3
19,O=C(c1ccccn1)N1C[C@H]2CCC[C@@]2(COCC2CCOCC2)C1,10.1

row,Structure (SMILES),Percent Effect [%]
1,N#Cc1cccc(CN2C[C@@H](NC(=O)C3CC3)[C@H]3OCCC[C@H]32)c1,-2.75
2,Cc1csc(CN(C)C(C)C(=O)N2CCc3ccccc3C2)n1 (stereo unspecified),55.8
3,COc1ccccc1-c1ccccc1CC1(C(=O)O)CCNCC1,2.84
4,O=C(C[C@H]1[C@H]2CN(Cc3ccsc3)C[C@@H]12)N1CCCC1,15.5
5,c1cnc(N2CCO[C@H]3CN(Cc4csnn4)C[C@H]32)cn1,26.3
6,COc1ccccc1CN1C(=O)O[C@@H]2CN(CC3CC3)C[C@@H]21,10
7,COc1ccc(CNC(=O)Nc2ccc(=O)n(C)c2)cc1,114
8,Cc1csc(CN2C[C@@H]3COC[C@]3(C(=O)NCc3ccco3)C2)n1,7
9,COC1CCN(C(=O)Cn2cccc(C(F)(F)F)c2=O)C1 (stereo unspecified),18.8
10,CCC1CN(CC(=O)NCCN2CCCCCC2)c2ccccc2S1 (stereo unspecified),51.1
11,Cc1nc(N2CCCC2)nc2c1CCN(C(=O)C1CCC1)CC2,51.3
12,Cc1cccc(CO[C@@H]2CC[C@H]3[C@H]2OCCN3Cc2cc(C)on2)n1,22.2
13,Cc1cc(C(=O)Nc2cccn(Cc3ccc(F)cc3)c2=O)on1,84.1
14,COc1ccc(-c2nc(CCNCc3ccncc3)co2)cc1,24.5
15,CC(=O)Nc1ccc2nc(-c3nccn3CCCN(C)C)ccc2c1,12.8
16,CN(C)c1nccc(N2CCO[C@H]3CN(Cc4nccn4C)C[C@H]32)n1,3.19
17,COCc1ccccc1CNc1nnc(C)c(C)c1C#N,12.3
18,COc1cccn(CC(=O)N(C)CCC2CCOCC2)c1=O,91.2
19,O=C(CC1=CSC2=NCCN12)N1CCCC(CCc2cccc(F)c2)C1 (stereo unspecified),28.3

row,Structure (SMILES),Percent Effect [%]
1,CCc1ccc(C(=O)O)cc1S(=O)(=O)Nc1ccc(=O)n(C)c1,21.4
2,Cc1nc[nH]c1CNC1CC(=O)N(CCc2cccc(Cl)c2)C1 (stereo unspecified),7.45
3,CC(=O)N1[C@H](Cn2cncn2)C[C@@H]2CN(Cc3cccnc3)CC[C@@H]21,13.9
4,O=C1[C@H]2CN(CC3CCOCC3)C[C@H]2CN1c1ccsc1,8
5,Cc1cc(CN2CC[C@H]3OCC[C@@]3(C(=O)NCc3ccco3)C2)no1,11.4
6,CCCN(C(=O)c1cnccn1)c1nc2c(s1)CCc1c-2cnn1C,94.8
7,CCCn1cc(NC(=O)c2ccc(NC(=O)NC3CC3)cc2)ccc1=O,92.8
8,Nc1cc(-c2nccnc2N2CCCC2)c2cc[nH]c2n1,20.2
9,CCCn1cc(NC(=O)c2ccc(N(C)CC)cc2)ccc1=O,31.5
10,O=C(c1ccccn1)N1CC[C@H]2[C@H]1CCN2S(=O)(=O)C1CC1,14
11,COc1ccc(N2Cc3nc(N)ncc3C2=O)cc1,0
12,Cc1c(CN2CCOCC2)c(O)n(CCO)c(=O)c1C#N,47.4
13,CC(C)N(C)C[C@H]1OC[C@@H]2CCN(Cc3cccc(C#N)c3)C[C@@H]21,10
14,O=C(c1cscn1)N1CCO[C@H]2[C@@H](Oc3ccccn3)CC[C@@H]21,7
15,Cc1noc(C)c1CN1CCc2nn(C(C)C)c(=O)cc2C1,53
16,NC(=O)c1ccc(N2CCCCC2)c(NC(=O)c2cc(F)ccc2F)c1,18.3
17,O=C(Cn1ccnc1)N1C[C@@H]2CC[C@H](Oc3cccc(F)c3)[C@@H]2C1,7.29
18,CCOc1cccc(C(=O)N2C[C@H]3CC[C@@H]2CN(C(=O)C2CCC2)C3)c1,4
